Reference: PubChem BioAssay (NCATS)
This is one part of the list. Where a call stands in place of a potency, no number is given. Calls of active or inactive are those of the source. Calls come from the whole dose curve; as a rule, active = well fitted inhibition curve with a large enough effect; inconclusive = small, poorly fitted or top-dose-only effect, or another doubt; inactive = no such curve, though single readings can be large or run the other way.
Potency is the fitted concentration of half-maximal effect.

The molecules below were run against Vitamin D3 receptor (Homo sapiens) (UniProt P11473) (assay: qHTS for Inhibitors of the vitamin D receptor (VDR): Hit Validation using a Beta-Lactamase Assay (AID 602202)). Details: VDR beta-lactamase reporter cells, FRET ratio, cells co-treated with VDR agonist LG190178; series mostly up to 46.1 µM.
Chain of Vitamin D3 receptor (Homo sapiens) (P11473 whole entry, looked up): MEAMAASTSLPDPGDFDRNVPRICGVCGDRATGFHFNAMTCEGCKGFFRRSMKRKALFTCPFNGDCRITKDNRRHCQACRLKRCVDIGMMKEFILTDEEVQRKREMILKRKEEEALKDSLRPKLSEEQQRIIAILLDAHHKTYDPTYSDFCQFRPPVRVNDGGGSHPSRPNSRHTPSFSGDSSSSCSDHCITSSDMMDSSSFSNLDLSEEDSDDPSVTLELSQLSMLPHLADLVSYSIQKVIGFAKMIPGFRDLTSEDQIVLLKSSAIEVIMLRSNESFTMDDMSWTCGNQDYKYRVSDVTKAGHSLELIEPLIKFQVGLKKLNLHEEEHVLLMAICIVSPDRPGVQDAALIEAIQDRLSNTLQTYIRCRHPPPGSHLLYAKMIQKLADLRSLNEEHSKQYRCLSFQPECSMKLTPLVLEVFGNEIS
From the text: The vitamin D receptor (VDR) is a ligand-activated transcription factor and is partially responsible for the regulation of the endocrine system. This includes the transcriptional regulation of genes involved in the production of the parathyroid hormone (PTH) and the regulation of the blood calcium level. High levels of PHT can cause hypercalcemia in the case of primary and tertiary hyperparathyroidism. The VDR-mediated gene regulation, activated by its ligand 1,25-dihydroxyvitamin D3 (1,25-(OH)2D3), is governed by the recruitment of coactivators. Our hypothesis is that small molecules, with the ability to inhibit the interaction between VDR and certain coactivators, are able to selectively modulate VDR-mediated transcription. Our long term objective is the application these VDR-coactivator inhibitors to study the role of VDR-coactivator binding for specific VDR regulated genes. Ultimately, these molecules can be developed into new treatments for hypercalcemic hyperparathyroidism. No small molecule or non-peptide inhibitors are known for the VDR-coactivator interaction.
In a collaboration between the University of Wisconsin, Milwaukee and the NIH Chemical Genomics Center (NCGC) a HTS-compatible enzymatic assay was developed. The assay uses fluorescence polarization as its read-out to measure the inhibition between VDR and coregulator peptide SRC2-3 exerted by small molecules. This assay was used to screen the NIH Molecular Libraries Small Molecule Repository (MLSMR). The cell-based VDR transcription assay was carried out with commercially available stably transfected HEK293 cells. The cell line expresses a fusion protein of VDR-GAL4 DNA binding domain, which is activated by agonist LG190178 and induces transcription of a beta-lactamase reporter gene under control of an UAS response element. Successful activation is detected by a decrease in time-resolved fluorescence resonance energy transfer (TR-FRET) caused by enzymatic cleavage of fluorescent betalactam substrate added after 24h incubation. The cleaved substrate concentration was quantified by measuring the fluorescence emission at 447 nm.
NIH Chemical Genomics Center [NCGC]
NIH Molecular Libraries Probe Centers Network [MLPCN]
Assay Submitter (PI): Alexander Arnold, University of Wilwaukee
Plate: 384 black clear bottom, tissue culture treated
Step 1: Plate 20,000 cell per well (32 uL)
Step 2: 4 hours incubatio
Step 3: Add screening compounds
Step 5: 18 hour incubation
Step 6: Add FRET reagent (6 uL)
Step 7: 2 hour incubation
In the case of `CCOC(=O)c1sc(NC(=O)CSc2nc(C)cc(C(F)(F)F)n2)c(C#N)c1C`, the Potency is reported as “inactive”.
With `C[C@@H](NC(=O)OC(C)(C)C)c1nnc(S(=O)(=O)Cc2ccccc2)o1` the Potency was 23.1 µM (active).
With `CC(=O)N1CC[n+]2c(-c3ccc([N+](=O)[O-])cc3)csc21` the Potency was “inactive”.
`O=C(/C=C/c1ccc(Cl)c([N+](=O)[O-])c1)c1cccnc1` was tested, and the Potency was “inactive”.
`CC1CCN(C(=S)c2ccc(-c3ccc(Cl)cc3Cl)o2)CC1` was tested, and the Potency was “inactive”.
`C=CCOc1ccc(/C=C2/C(=O)ON=C2C)cc1OCC` was tested, and the Potency was “inactive”.
`Cc1cccc(Oc2c([N+](=O)[O-])c(=O)n(C)c3ccccc23)c1` was tested, and the Potency was “inactive”.
With `CCOC(=O)N1CCN(C(c2cccnc2)c2ccc3cccnc3c2O)CC1` (stereo not drawn) the Potency was “inactive”.
`CSc1nnc(NC(=O)c2nc(S(=O)(=O)Cc3ccc(C)cc3)ncc2Cl)s1` was tested, and the Potency was 5.8 µM (active).
`Cc1cc(C)nc(S/C=C/C(=O)c2ccccc2)n1` was tested, and the Potency was 3.26 µM (active).
With `CN(C)N=Nc1ccc2nc[nH]c2c1` the Potency was “inactive”.
With `CCOc1ccc(N(Cc2ccccc2)C(=O)c2nc(S(C)(=O)=O)ncc2Cl)cc1` the Potency was 20.6 µM (active).
`COc1ccc(CS(=O)/C(Cl)=C(/Cl)C(=O)Nc2ccc(OC)nc2)cc1` (stereo not drawn) was tested, and the Potency was 0.731 µM (active).
For `O=c1[nH]c(/C=C\c2cccc(C(F)(F)F)c2)nc(O)c1[N+](=O)[O-]`, the Potency was “inactive”.
In the case of `O=C(/C=C/c1ccccc1)c1ccccc1O`, the Potency is reported as “inactive”.
`O=C(/C=C/c1ccc(Cl)cc1Cl)c1cccnc1` was tested, and the Potency was “inactive”.
In the case of `Cc1ccc(O)c(NC(=O)CCS(=O)(=O)c2nc(-c3ccc4c(c3)OCO4)cc(C(F)(F)F)n2)c1`, the Potency is reported as 23.1 µM (active).
With `CC(=O)N(C1=C(Cl)C(=O)c2ccccc2C1=O)c1ccc(C(=O)O)cc1` the Potency was 20.6 µM (active).
In the case of `Cc1ccc(-c2nc3ccccn3c2Nc2c(C)cccc2C)o1`, the Potency is reported as “inactive”.
With `O=c1cc(CO)oc(C(Nc2cccc(C(F)(F)F)c2)c2ccccn2)c1O` (stereo not drawn) the Potency was “inactive”.
For `COC(=O)/C=C\C(=O)Nc1cccc([N+](=O)[O-])c1`, the Potency was 14.6 µM (active).
In the case of `c1ccc2c(C[n+]3csc4ccccc43)cccc2c1`, the Potency is reported as “inactive”.
In the case of `CCOC(=O)c1sc(=S)n2c1[nH]c(=O)c1ccc(C(=O)OC)cc12`, the Potency is reported as “inactive”.
In the case of `Cc1cccc(CS(=O)(=O)c2ncc(Cl)c(C(=O)Nc3ccc(F)cc3)n2)c1`, the Potency is reported as 5.17 µM (active).
In the case of `CCCCS(=O)(=O)c1oc(-c2cccs2)nc1S(=O)(=O)c1ccccc1`, the Potency is reported as 5.8 µM (active).
`O=[N+]([O-])/C=C/c1ccc2c(ccn2Cc2ccccc2)c1` was tested, and the Potency was 18.4 µM (active).
In the case of `O=C(Nc1nc(-c2ccncc2)cs1)C1COc2ccccc2O1` (stereo not drawn), the Potency is reported as “inactive”.
For `COc1ccc(OCc2nnc3n2N=C(c2ccccc2)C(CC(=O)O)S3)cc1` (stereo not drawn), the Potency was “inactive”.
